Laboratory results published in PubChem BioAssay (Tox21).
Inconclusive results are not listed. Active and inactive are the calls of the source. Unless noted, calls follow the shape of the dose curve; as a rule, active = well fitted curve in the direction sought with a large enough effect in the repeat runs; inconclusive = weak or mixed curves; inactive = no such curve, though single readings can be large; an effect the other way counts as inactive or inconclusive.

Experiments:
[1] = qHTS assay to identify small molecule antagonists of the estrogen receptor alpha (ER-alpha) signaling pathway using the BG1 cell line in the presence of 0.1 nM 17-beta-estradiol - cell viability counter screen (AID 1259241); also: nearly all actives have a fitted effect of over 40% in size; also: potency is read from the fitted curve at half-maximal effect
How it was run: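 VM7Luc4E2 cells (endogenous full-length ER-alpha, 4xERE-luciferase), cultured 5 days in charcoal-stripped serum, exposed to compounds with 0.1 nM 17beta-estradiol (final) for 22 hr at 37C. Viability read in same wells as live-cell protease fluorescence after 30 min.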

[2] = qHTS assay to identify small molecule antagonists of the androgen receptor (AR) signaling pathway using the MDA cell line in the presence of 0.5 nM R1881 - cell viability counter screen (AID 1259242); also: nearly all actives have a fitted effect of over 45% in size
How it was run: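 Human breast carcinoma MDA-kb2 cells, cultured without CO2, receive compounds alongside 0.5 nM (final) R1881 agonist. After 16 hr at 37C, viability is taken as live-cell protease signal.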

[3] = qHTS assay to identify small molecule HDAC inhibitors (AID 1259364); also: potency is read from the fitted curve at half-maximal effect;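 also: wild-type HCT-116 cells with endogenous class I/II HDAC activity; nearly all actives have a fitted effect of over 45% in size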; as to activity change, negative = inhibition: top concentration of the series differs between compounds
How it was run: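 After a 2 hr compound incubation (37C, 5% CO2), HCT-116 cells seeded at 1,500/well the day before received HDAC-Glo reagent; signal read as luminescence after 30 min at room temperature.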

[4] = qHTS assay to identify small molecule HDAC inhibitors - cell viability counter screen (AID 1259365); also: series mostly up to about 92 µM; nearly all actives have a fitted effect of over 50% in size
How it was run: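 Wild-type HCT-116 cells, 1,500/well, cultured overnight, then compound-treated 2 h at 37 C. Viability measured as ATP luminescence with CellTiter-Glo after 30 min at room temperature.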

[5] = qHTS assay to identify small molecule agonists of the sonic hedgehog signaling (Shh) pathway (AID 1259368; calls by dose curve;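 also: NIH/3T3-derived 3T3Gli1-Luc cells carrying a stable Gli1-driven firefly luciferase reporter; series mostly up to about 92 µM; nearly all actives have a fitted effect of over 15% in size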)
How it was run: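 Stable NIH/3T3 Gli1-Luc reporter clone; 24 hr cpd exposure after a 4 hr settling period; luminescence endpoint.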

[6] = qHTS assay to identify small molecule antagonists of the sonic hedgehog signaling (Shh) pathway (AID 1259369; calls by dose curve; also: nearly all actives have a fitted effect of over 45% in size; also: potency is read from the fitted curve at half-maximal effect)
How it was run: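 Gli1 transcriptional reporter (firefly Luc) in NIH/3T3 background, conditioned-medium activated. 24hr exposure, luminescence endpoint.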

[7] = biological target: Estrogen receptor beta (Homo sapiens) (UniProt Q92731); assay: qHTS assay to identify small molecule agonists of the estrogen receptor beta (ER-beta) signaling pathway (AID 1259377; active = well fitted activation curve with a large enough effect in the signal ratio in the repeat runs, not every such curve was filed as active; the % refers to the signal ratio)
How it was run: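 ER-beta-UAS-bla HEK293T cells in medium with 2% charcoal-stripped FBS were exposed to compounds for 16 h at 37C. Beta-lactamase reporter activity was read as fluorescence after 2 h with LiveBLAzer B/G FRET substrate at room temperature.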

[8] = qHTS assay to identify small molecule agonists of the androgen receptor (AR) signaling pathway in the presence of an antagonist - cell viability counter screen (AID 1259379); also: nearly all actives have a fitted effect of over 25% in size; also: potency is read from the fitted curve at half-maximal effect;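 as to activity change, negative = cytotoxicity: MDA-kb2 human breast cancer cells carrying an MMTV luciferase reporter; series mostly up to about 92 µM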
How it was run: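 Counter screen for cell viability run in parallel with the AR agonist-mode luciferase assay. MDA-kb2 cells were co-treated with nilutamide (3.0uM final) and compounds, then incubated 16 hr at 37C, and CellTiter-Fluor fluorescence was measured.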

[9] = biological target: Androgen receptor (Homo sapiens) (UniProt P10275); assay: qHTS assay to identify small molecule agonists of the androgen receptor (AR) signaling pathway in the presence of an antagonist (AID 1259381; calls by dose curve; also: nearly all actives have a fitted effect of over 15% in size)
How it was run: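 AR antagonist background: nilutamide 3.0uM final. Cell line: MDA-kb2, MMTV-driven luciferase, responsive to both AR and GR. Exposure 16hr, 37C, no CO2; ONE-Glo luminescence.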

[10] = qHTS assay to identify small molecule antagonists of the estrogen receptor beta (ER-beta) signaling pathway - cell viability counter screen (AID 1259382); also: series mostly up to about 92 µM; nearly all actives have a fitted effect of over 55% in size
How it was run: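 HEK293T ER-beta-UAS-bla, 2% charcoal-stripped FBS; compounds + 1nM E2 16 hr 37C; CellTiter-Glo luminescence, 30 min RT.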

[11] = biological target: Estrogen receptor (Homo sapiens) (UniProt P03372); assay: qHTS assay to identify small molecule agonists of the estrogen receptor alpha (ER-alpha) signaling pathway in the presence of an antagonist (AID 1259383; calls by dose curve; also: top concentration of the series differs between compounds; nearly all actives have a fitted effect of over 15% in size)
How it was run: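 ER-alpha agonism measured under antagonist challenge: 10.0nM ICI-182,780 (final) plus compound, 15 concentrations, 22hr, VM7Luc4E2 ERE-luciferase cells. Read by luminescence.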

[12] = qHTS assay to identify small molecule agonists or antagonists of the thyroid stimulating hormone receptor (TSHR) signaling pathway - wild type cell line counter screen (AID 1259384; calls by dose curve)
How it was run: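 Wild-type Hek293 cells, 800/well, 18 h at 37C, then compound with Ro20-1724 for 30 min RT. cAMP by HTRF (cAMP-d2/anti-cAMP cryptate), 1 h RT, fluorescence read. 15 concentrations, triplicates.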

[13] = biological target: Androgen receptor (Homo sapiens) (UniProt P10275); assay: qHTS assay to identify small molecule antagonists of the androgen receptor (AR) signaling pathway using the MDA cell line in the presence of 0.5 nM R1881 (AID 1259243); also: nearly all actives have a fitted effect of over 50% in size; also: potency is read from the fitted curve at half-maximal effect
How it was run: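 Cells: MDA-kb2 (MMTV-luc). Stimulus: 0.5 nM R1881. Time: 16 hr, 37C, no CO2. Detection: ONE-Glo luminescence after 30 min at RT.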

[14] = qHTS assay to identify small molecule phospholipidosis (PLD) inducers (AID 1259344; active = well fitted curve in the direction sought with a large enough effect; an effect the other way counts as inactive or inconclusive)
How it was run: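 Image-based: LipidTOX Red pit count/intensity per well and per cell; HepG2, 24 h compound at 37 C, PFA fixation, Hoechst counterstain.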

[15] = qHTS assay to identify small molecule agonists of the estrogen receptor beta (ER-beta) signaling pathway - cell viability counter screen (AID 1259380); also: nearly all actives have a fitted effect of over 30% in size; also: potency is read from the fitted curve at half-maximal effect
How it was run: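 In this qHTS counter screen, HEK293T cells carrying an ER-beta/UAS beta-lactamase reporter, grown in 2% charcoal-stripped FBS, received compound for 16 hr; ATP-based CellTiter-Glo luminescence was then read after 30 min at room temperature.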

[16] = biological target: Thyrotropin receptor (Homo sapiens) (UniProt P16473); assay: qHTS assay to identify small molecule antagonists of the thyroid stimulating hormone receptor (TSHR) signaling pathway (AID 1259385; calls by dose curve; also: nearly all actives have a fitted effect of over 20% in size)
How it was run: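 TSHR-HEK293 cells (800/well) plated 18 h, then compounds with Ro20-1724 and TSH at 1.5 ng/mL final, 30 min at room temperature. cAMP quantified by HTRF (cAMP-d2/anti-cAMP-cryptate, 1 h); 15 concentrations in triplicate.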

[17] = biological target: Estrogen receptor (Homo sapiens) (UniProt P03372); assay: qHTS assay to identify small molecule antagonists of the estrogen receptor alpha (ER-alpha) signaling pathway using the BG1 cell line in the presence of 0.1 nM 17-beta-estradiol (AID 1259244); also: nearly all actives have a fitted effect of over 50% in size
How it was run: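 Seeding of stripped-serum-adapted VM7Luc4E2 cells, 24 h attachment, compound transfer, then 0.1 nM final 17beta-estradiol; after 22 h incubation, ONE-Glo reagent and luminescence reading.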

[18] = qHTS assay to identify small molecule agonists of the sonic hedgehog signaling (Shh) pathway - cell viability counter screen (AID 1259366); also: nearly all actives have a fitted effect of over 50% in size; also: potency is read from the fitted curve at half-maximal effect
How it was run: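 NIH/3T3-derived Gli1-Luc reporter cells, 2,000 per well, received compound after 4 h and were treated about 23 h at 37C. Viability measured in the same wells by CellTiter-Fluor fluorescence after 1 h.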

[19] = qHTS assay to identify small molecule antagonists of the sonic hedgehog signaling (Shh) pathway - cell viability counter screen (AID 1259367); also: nearly all actives have a fitted effect of over 55% in size; also: potency is read from the fitted curve at half-maximal effect
How it was run: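 Tox21 library chemicals were tested on a Gli1-Luc NIH/3T3 clone (2,000 cells/well) stimulated by conditioned medium; viability was quantified as fluorescence from CellTiter-Fluor reagent added at 23 hr.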

[20] = biological target: Estrogen receptor beta (Homo sapiens) (UniProt Q92731); assay: qHTS assay to identify small molecule antagonists of the estrogen receptor beta (ER-beta) signaling pathway (AID 1259378; active = well fitted inhibition curve with a large enough effect in the signal ratio in the repeat runs, not every such curve was filed as active; the % refers to the signal ratio)
How it was run: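 ER-beta-UAS-bla HEK293T cells in 2% charcoal-stripped FBS medium treated with compound plus 1nM final 17-beta-estradiol for 16 hr at 37C. Beta-lactamase reporter read by FRET substrate fluorescence after 2 hours at room temperature.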
% is scaled to controls: 0 for no effect and ±100 for the full control effect.

Chain of Thyrotropin receptor (Homo sapiens) (P16473 whole entry, looked up): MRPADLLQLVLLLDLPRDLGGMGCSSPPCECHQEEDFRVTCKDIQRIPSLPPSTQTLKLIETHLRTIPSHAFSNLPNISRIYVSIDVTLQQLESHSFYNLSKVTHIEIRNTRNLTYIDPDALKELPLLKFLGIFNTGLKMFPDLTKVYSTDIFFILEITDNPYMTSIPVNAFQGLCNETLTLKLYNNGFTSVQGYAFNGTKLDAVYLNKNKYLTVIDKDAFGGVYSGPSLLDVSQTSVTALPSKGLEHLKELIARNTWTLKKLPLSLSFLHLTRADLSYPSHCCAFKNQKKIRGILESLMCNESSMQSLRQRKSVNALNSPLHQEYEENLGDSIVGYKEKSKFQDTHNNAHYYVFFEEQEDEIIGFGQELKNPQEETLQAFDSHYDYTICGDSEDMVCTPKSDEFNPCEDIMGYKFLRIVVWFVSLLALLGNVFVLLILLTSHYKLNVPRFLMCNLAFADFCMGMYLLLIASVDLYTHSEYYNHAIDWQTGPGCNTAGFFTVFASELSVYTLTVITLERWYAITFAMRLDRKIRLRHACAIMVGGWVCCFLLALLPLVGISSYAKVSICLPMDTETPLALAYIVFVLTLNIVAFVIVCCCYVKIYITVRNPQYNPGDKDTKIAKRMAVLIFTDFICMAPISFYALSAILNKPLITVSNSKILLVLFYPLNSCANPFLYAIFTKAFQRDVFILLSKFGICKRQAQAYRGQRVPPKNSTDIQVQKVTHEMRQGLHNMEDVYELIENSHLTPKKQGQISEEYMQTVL
Chain of Estrogen receptor (Homo sapiens) (P03372 whole entry, looked up): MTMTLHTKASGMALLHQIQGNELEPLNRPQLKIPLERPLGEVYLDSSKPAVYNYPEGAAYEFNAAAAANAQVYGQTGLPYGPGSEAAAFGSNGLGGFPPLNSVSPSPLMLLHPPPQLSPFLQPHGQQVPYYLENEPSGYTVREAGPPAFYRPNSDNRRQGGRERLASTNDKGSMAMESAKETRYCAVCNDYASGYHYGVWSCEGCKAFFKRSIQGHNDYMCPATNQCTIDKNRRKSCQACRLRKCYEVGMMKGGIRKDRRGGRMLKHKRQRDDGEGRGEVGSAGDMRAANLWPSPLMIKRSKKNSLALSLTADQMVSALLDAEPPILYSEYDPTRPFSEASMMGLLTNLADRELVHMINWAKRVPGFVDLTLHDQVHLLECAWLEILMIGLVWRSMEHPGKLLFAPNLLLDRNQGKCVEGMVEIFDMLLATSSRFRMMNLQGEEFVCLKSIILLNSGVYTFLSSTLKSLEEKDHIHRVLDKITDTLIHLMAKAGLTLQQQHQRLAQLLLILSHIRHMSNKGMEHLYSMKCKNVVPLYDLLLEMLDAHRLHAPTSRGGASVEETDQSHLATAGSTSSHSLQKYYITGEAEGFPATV
Chain of Androgen receptor (Homo sapiens) (P10275 whole entry, looked up): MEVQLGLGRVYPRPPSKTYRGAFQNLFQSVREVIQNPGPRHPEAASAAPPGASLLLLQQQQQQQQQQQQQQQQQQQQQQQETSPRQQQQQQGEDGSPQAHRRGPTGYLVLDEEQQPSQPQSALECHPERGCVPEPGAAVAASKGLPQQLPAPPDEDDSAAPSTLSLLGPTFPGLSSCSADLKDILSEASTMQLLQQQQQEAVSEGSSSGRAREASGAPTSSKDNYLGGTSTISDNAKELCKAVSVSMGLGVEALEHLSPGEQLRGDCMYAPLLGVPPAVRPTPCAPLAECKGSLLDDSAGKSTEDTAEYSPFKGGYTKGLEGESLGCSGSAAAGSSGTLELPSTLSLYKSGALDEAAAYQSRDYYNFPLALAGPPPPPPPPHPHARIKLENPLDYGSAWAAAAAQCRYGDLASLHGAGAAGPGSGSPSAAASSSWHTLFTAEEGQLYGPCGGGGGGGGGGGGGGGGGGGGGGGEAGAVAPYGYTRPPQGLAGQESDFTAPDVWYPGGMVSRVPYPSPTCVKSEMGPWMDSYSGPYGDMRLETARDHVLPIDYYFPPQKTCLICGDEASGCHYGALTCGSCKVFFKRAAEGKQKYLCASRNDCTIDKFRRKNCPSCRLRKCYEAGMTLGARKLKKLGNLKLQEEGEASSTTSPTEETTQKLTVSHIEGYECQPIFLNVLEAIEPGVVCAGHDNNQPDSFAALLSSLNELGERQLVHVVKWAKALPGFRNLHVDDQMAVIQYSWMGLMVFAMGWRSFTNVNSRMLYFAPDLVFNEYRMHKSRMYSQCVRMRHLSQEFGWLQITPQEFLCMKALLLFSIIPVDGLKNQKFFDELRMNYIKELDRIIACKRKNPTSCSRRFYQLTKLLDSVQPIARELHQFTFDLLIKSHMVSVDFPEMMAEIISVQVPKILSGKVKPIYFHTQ
Chain of Estrogen receptor beta (Homo sapiens) (Q92731 whole entry, looked up): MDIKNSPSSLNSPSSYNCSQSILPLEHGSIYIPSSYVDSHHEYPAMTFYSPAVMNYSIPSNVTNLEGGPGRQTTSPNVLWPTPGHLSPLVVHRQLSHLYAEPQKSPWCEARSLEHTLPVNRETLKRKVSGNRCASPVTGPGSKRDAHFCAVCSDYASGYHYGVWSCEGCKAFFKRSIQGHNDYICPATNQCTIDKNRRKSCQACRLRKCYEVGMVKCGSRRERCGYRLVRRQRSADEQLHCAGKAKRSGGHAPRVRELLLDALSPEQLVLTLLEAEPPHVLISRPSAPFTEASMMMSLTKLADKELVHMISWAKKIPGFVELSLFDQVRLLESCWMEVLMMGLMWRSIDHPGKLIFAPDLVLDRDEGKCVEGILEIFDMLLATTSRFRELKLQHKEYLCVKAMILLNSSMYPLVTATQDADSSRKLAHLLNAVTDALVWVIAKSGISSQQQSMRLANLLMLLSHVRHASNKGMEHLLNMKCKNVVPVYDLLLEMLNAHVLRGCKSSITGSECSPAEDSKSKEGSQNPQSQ

CCCCCCCCS(=O)C(C)Cc1ccc2c(c1)OCO2 (stereo unspecified)
inactive: Potency [1] | Potency [2] | Potency [3] | Potency [4] | Potency [5] | Potency [7] | Potency [8] | Potency [9] | Potency [10] | Potency [11] | outcome [12]
active: Potency [6] 31.2 µM

C[C@@H]1C[C@H]2[C@@H]3CCC4=CC(=O)C=C[C@]4(C)[C@@]3(Cl)[C@@H](O)C[C@]2(C)[C@@]1(OC(=O)c1ccco1)C(=O)CCl
inactive: Potency [1] | Potency [13] | Potency [14] | Potency [3] | Potency [4] | Potency [5] | Potency [7] | outcome [12] | Potency [16]
active: Potency [15] 8.41 µM

O=C1CCCCCN1SSN1CCCCCC1=O
inactive: Potency [1] | Potency [17] | Potency [3] | Potency [4] | Potency [5] | Potency [7] | Potency [8] | Potency [15] | Potency [10] | Potency [11] | Potency [16]
active: Potency [18] 19.3 µM | Potency [19] 54.5 µM | Potency [6] 9.69 µM

CCC1OCC(COc2ccc(Oc3ccccc3)cc2)O1 (stereo unspecified)
inactive: Potency [1] | Potency [2] | Potency [4] | Potency [5] | Potency [7] | Potency [20] | Potency [8] | Potency [15] | Potency [10] | outcome [12]
active: Potency [3] 17.2 µM | Potency [19] 61.1 µM

Cc1cccc(N(C)C(=S)Oc2ccc3c(c2)C2CCC3C2)c1 (stereo unspecified)
inactive: Potency [1] | Potency [17] | Potency [3] | Potency [4] | Potency [18] | Potency [19] | Potency [5] | Potency [6] | Potency [7] | Potency [20] | Potency [8] | Potency [15] | Potency [10] | outcome [12]

Cc1ccc(O)c(C(C)(C)C)c1
inactive: Potency [1] | Potency [2] | Potency [3] | Potency [4] | Potency [18] | Potency [19] | Potency [5] | Potency [8] | Potency [10] | outcome [12] | Potency [16]

C[n+]1cc2c3c(ccc2c2ccc4cc5c(cc4c21)OCO5)OCO3
inactive: activity change, negative = inhibition [17] -84.3% [at 19 µM] | Potency [14] | activity change, negative = inhibition [3] -20.3% [at 19 µM] | activity change, negative = cytotoxicity [4] 25% [at 19 µM] | activity change [5] -5.86% [at 18.9 µM, hits give high values] | activation [9] -10.3% [at 19 µM] | cAMP activity change [12] 4.72% [at 18.9 µM]
active: Potency [1] 13 µM | Potency [13] 7.3 µM | Potency [18] 1.64 µM | Potency [19] 2.91 µM | Potency [8] 11.6 µM | Potency [15] 2.59 µM
